These results are taken from PubChem BioAssay AID602429 (Sanford-Burnham Center for Chemical Genomics, 2012).

Out of some 360,000 compounds screened, about 1,200 (0.33%) were called active. The sample holds actives, similar compounds and a random draw of the others, so the mix is not that of the screen. Cut-off read from the data, not from the text of the source: active = inhibition above about 37%; inactive = the rest.

One may read the inhibition as the change of the read-out against control, counted positive when it falls.

In this assay the target is Small ubiquitin-related modifier 1 (Homo sapiens) (UniProt P63165). The experiment in a line: modulators of SUMO1 protein-protein interactions, primary screen, biochemical, uHTS (AID 602429). As to conditions: SUMO1 binding to a labelled peptide, TR-FRET, 1 h; at 20 µM; active compounds read high.
Sequence of Small ubiquitin-related modifier 1 (Homo sapiens) (P63165 whole entry, looked up): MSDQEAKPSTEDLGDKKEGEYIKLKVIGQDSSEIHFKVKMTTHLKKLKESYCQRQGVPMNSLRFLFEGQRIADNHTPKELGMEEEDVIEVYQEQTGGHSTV
With `COc1ccc(NC(=O)Cn2c(-c3ccc(OC)cc3)cn(-c3ccc(C)cc3)c2=O)cc1`, the inhibition was 5.25% (inactive).
In the case of `COc1cc(C(=O)OCC(=O)NC23CC4CC(CC(C4)C2)C3)cc(OC)c1OC` it was 5.78% (inactive); in that of `O=[N+]([O-])c1cc(Cl)cc(/C=N/NC(=S)Nc2cc(S(=O)(=O)N3CCOCC3)ccc2Cl)c1O`, 36.3% (active); in that of `CCOC(=O)Cn1nnnc1C`, 4.96% (inactive).
In the case of `CCOc1ccc(-n2c(SCC(=O)Nc3cc(C(=O)O)ccc3Cl)nc3ccccc3c2=O)cc1` it was 19.1% (inactive).
As for `COc1ccc(Br)cc1/C=N/Nc1ccc(S(=O)(=O)Nc2ccccc2C(=O)O)cc1[N+](=O)[O-]`, the inhibition was 108% (active).
To `CC(C)c1nc(SCC(=O)NC(=O)NC(C)(C)C)n[nH]1` belongs 1.88% (inactive); to `CC(=O)c1c(OCC(=O)N(C)C2CCCCC2)ccc2c(C)cc(=O)oc12`, 0.393% (inactive).
In the case of `COc1ccc2c(-c3ccccc3)cc(SCC(=O)N(C)C3CCS(=O)(=O)C3)nc2c1` (stereo unspecified) it was 0.193% (inactive).
On to `Cc1noc(C)c1-c1nc(CSc2ccc(Cl)cc2)no1`, for which the inhibition is 1.71% (inactive).
In the case of `CCc1nn(CC(=O)N2CCN(c3cc(C)ccc3C)CC2)c(=O)c2cc3occc3n12` it was 2.09% (inactive); in that of `CCOc1cc(-c2conc2N)cc(OCC)c1OCC`, 1.02% (inactive); in that of `O=C(CSc1nc2ccccc2c(=O)[nH]1)Nc1nc(-c2ccc(Br)cc2)cs1`, 94.3% (active).
`O=C(COC(=O)c1cc(=O)[nH]c2ccccc12)Nc1nc(-c2cccc(Br)c2)cs1`: the inhibition is 2.92% (inactive).
With `CC(C)(C)NC(=O)C(c1ccco1)N(Cc1ccc2c(c1)OCO2)C(=O)Cn1nnc2ccccc21` (stereo unspecified), the inhibition was 1.87% (inactive).
In the case of `COc1ccc(NC(=O)CSc2nnnn2-c2cccc(OC)c2)cc1`, the inhibition is -3.25% (inactive).
As to `COc1cc(CCN=Cc2ccccc2O)c([N+](=O)[O-])cc1OC`, the inhibition is -13% (inactive).
On to `COc1cc(NC(=O)c2ccc(CNc3c(N4CCCC4)c(=O)c3=O)cc2)cc(OC)c1OC`, for which the inhibition was 48.9% (active).
In the case of `O=c1c2cc([N+](=O)[O-])ccc2nc2n1CCC2` it was -38.3% (inactive).
Regarding `Cc1cccc(-[n+]2c(-c3cccc(Br)c3)[nH]c3nc4ccccc4nc32)c1`, the inhibition is 1.4% (inactive).
In the case of `C=CC1=C(C(=O)O)N2C(=O)[C@@H](NC(=O)/C(=N/OCC(=O)O)c3csc(N)n3)[C@H]2SC1` it was 121% (active); in that of `O=C(NNC(=O)c1ccc(-c2ccccc2)cc1)Nc1ccccc1`, 2.2% (inactive).
To `Cc1ccc(S(=O)(=O)N2CCN(C(=O)Cn3c(=O)cnc4ccccc43)CC2)c(C)c1` belongs -18.5% (inactive); to `CN(Cc1ccco1)S(=O)(=O)c1nnc(NC(=O)c2ccccc2)s1`, 6.06% (inactive); to `CCOc1ccc(-c2nc(N)ncc2-c2ccccc2OC)c(O)c1`, 39.4% (active).
To `COC(=O)c1cccc(NC(=O)CN2CCC(NC(=O)c3cc(OC)c(OC)c(OC)c3)CC2)c1` belongs 4.74% (inactive).
